# The campaign covered roughly 94,000 compounds. About 6,200 (6.6%) were called active. Not shown: some 31% with an inconclusive outcome. The call rests on the fitted dose curve; in most records, active means well fitted inhibition curve with a large enough effect; inconclusive means small, poorly fitted or top-dose-only effect; inactive means flat fitted curve, though single readings scatter. What follows is part of a selection rich in actives, with near analogues and random picks from the rest.
# Assay: Cytotoxic Profiling in HEK 293 Cell Line of Diverse Libraries Using Quantitative High-Throughput Screening; further: nearly all actives have a fitted effect of over 60% in size
# Details: HEK 293 viability, ATP luminescence (CellTiter-Glo), 48-72 h; series mostly up to 115 µM; activity change, negative = cytotoxicity: at the top concentration
# Summary of the method: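 250 HEK 293 cells/well; compound by pintool; incubated 48 or 72 hr at 37 degree Celsius; CellTiter-Glo added, 10 min RT, luminescence imaged.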
# On the % scale 0 is the no-effect control and ±100 the full control effect; potency means the concentration at half of the fitted maximal effect.
Compound,"activity change, negative = cytotoxicity",outcome,Potency
Cc1ccc([S+](=O)([O-])N2CCN(C(=O)c3nc4cccnc4n(C4CCCC4)c3=O)CC2)cc1,,,39.8 µM (active)
c1cc2c(cc1-c1n[nH]c(C3CCOCC3)n1)OCO2,4.32% (inactive),,
COCCC1(CO)CCCN(C(=O)Cn2cc(C)c(=O)[nH]c2=O)C1 (stereo not drawn),3.68% (inactive),,
O=C(c1cc(F)ccc1F)N1CCCC2(C1)NC(=O)N(Cc1ccccc1)C2=O (stereo not drawn),-8.4% (inactive),,
Cc1noc(C)c1-c1cc(-c2ccccc2Oc2ccccc2)cn2cncc12,,,79.4 µM (active)
Cc1ccc(C)c2c(=O)cc(CN3CCN(CCn4cncn4)CC3)[nH]c12,,inactive,
CN(C)c1ccc(C(=O)N2CCN3C(=O)N(Cc4ccccc4)C(=O)[C@H]3C2)cc1,-26.6% [at 172 µM] (inactive),,
COc1ccccc1CN1C(=O)COC[C@@H]1[C@H](O)c1ccc(NC(=O)c2ccc(C#N)cc2)cc1,,,39.8 µM (active)
CC1(COCC2CC2)COc2ccc(C(=O)NCc3cccnc3)cc2N1 (stereo not drawn),-25.1% [at 172 µM] (inactive),,
Cc1cccc(NC(=O)N2CC(Oc3ccc(-c4nc(C)no4)cc3)C2)c1,-12.5% (inactive),,
CN(C)C(=O)C1=NOC2CN(C(=O)c3ccn(C)n3)CC12 (stereo not drawn),,inactive [at 172 µM],
O=C(NCc1nnc2n1C(C(=O)NCCc1ccc(Cl)cc1)CC2)c1ccc(Cl)cc1Cl (stereo not drawn),-7.78% (inactive),,
COc1ccc(-c2nc(C(C)C)nc3c2CCN([S+](=O)([O-])c2cccc(C(F)(F)F)c2)CC3)cc1,,,39.8 µM (active)
CCCN1CCN(C(=O)C2CCCN(c3cnn(Cc4ccccc4)c(=O)c3)C2)CC1 (stereo not drawn),4.03% (inactive),,
COc1cccc(-c2cn(C3CCN(C(=O)c4ccc(Cl)cc4)CC3)c(=O)[nH]2)c1,-23.2% (inactive),,
Cc1noc(C)c1S(=O)(=O)N1CCC(c2noc(-c3ccccn3)n2)C1 (stereo not drawn),-0.0231% (inactive),,
Cc1noc(C)c1C(=O)N[C@@H]1CN(c2ccncn2)C[C@H]1CN(C)C,-7.32% (inactive),,
COC(=O)N1CCCC(C(=O)N2CCC3(CC2)CC(=O)Nc2ccccc2O3)C1 (stereo not drawn),-25.2% (inactive),,
COCC1CN(C(C)=O)CC12CCN(Cc1cccc(C#N)c1)CC2 (stereo not drawn),0.069% (inactive),,
CC(=O)Nc1ccc(CN2CCn3c(nnc3-c3ccccc3)C2)cc1,-4.01% (inactive),,
O=C1Cc2c(-c3ccc(F)cc3F)n[nH]c2CN1Cc1ccccc1F,-17.9% [at 172 µM] (inactive),,
CNC(=O)c1cc(C2CC2)nc2c1c(C1CCN(C(=O)C(C)C)C1)nn2C (stereo not drawn),-22% (inactive),,
CC(c1cccs1)N(C)[S+](=O)([O-])c1cccc(C(F)(F)F)c1 (stereo not drawn),-22.4% (inactive),,

Compound,"activity change, negative = cytotoxicity",outcome,Potency
O=C(c1ccc(Cl)cc1)N1CCCC(n2cc(-c3nc(-c4ccccc4)no3)nn2)C1 (stereo not drawn),,,35.5 µM (active)
COc1ccc(CNC(=O)c2ccc3c(c2)N(C)C2CCCCN2C3=O)c(OC)c1 (stereo not drawn),1.55% (inactive),,
COC(=O)CNC(=O)C1CCN(Cc2ccccc2-c2ccccc2F)CC1,0.145% (inactive),,
COc1cncc(-c2cccc(COc3ccc4c(cnn4CC[S+](C)(=O)[O-])c3)c2)c1,,,56.2 µM (active)
COc1cc(C)c(CN2CCN3C(=O)CNC(=O)C3C2)cc1C(C)C (stereo not drawn),-23.9% (inactive),,
COc1ccc(CC2CCOC3(CCN(C(=O)NCC(C)C)CC3)C2)cc1 (stereo not drawn),,,39.8 µM (active)
Cc1nc(N2CCC(NC(=O)c3ccc4c(c3)OCO4)CC2)cc(C(F)(F)F)n1,-17.7% (inactive),,
O=C(Cc1cccnc1)N1CCc2onc(-c3ccc(F)c(F)c3)c2C1,-5.33% (inactive),,
COCCN1C(=O)Cc2ccccc2C1C(=O)NCC1CCCCC1 (stereo not drawn),10% (inactive),,
COc1cccc(CN2CC[C@@](C)(O)[C@H](N3CCCC3)C2)c1,,inactive,
O=C(Nc1ccccc1)N1CCc2nc(-c3ccccc3)nc(-c3ccc(Cl)cc3)c2C1,-24.8% (inactive),,
CN(C)c1ccc2ncc(Nc3ccccc3F)n2n1,,,112 µM (active)
Cc1ccc(-c2ccc3nnc(CNC(=O)c4cccnc4)n3n2)cc1C,-0.42% (inactive),,
O=C(CCC[C@@H]1[C@H]2CCCN3CCC[C@@H](CN1C(=O)c1cccnc1)[C@@H]23)NCCCc1ccccc1,-21.4% (inactive),,
COc1ccc(-c2ccc(C(=O)NCc3ccc(F)cc3)cc2)nn1,-8.21% [at 172 µM] (inactive),,
CCn1ncc(N2CCC(NC(=O)C(C)c3ccccc3)CC2)cc1=O (stereo not drawn),-2.7% (inactive),,
O=C(NC[C@H]1O[C@@H](CO)[C@@H](O)[C@H]1N1CCOCC1)c1ccco1,-4.16% [at 172 µM] (inactive),,
CCN1CC2(CCN(C(=O)c3cccc(N4CCOCC4)c3)CC2)OC1=O,-5.91% (inactive),,
COc1ccc(-n2nc(C3CCN(Cc4ccccn4)CC3)[nH]c2=O)cc1,,,12.6 µM (active)
Cc1nn(-c2ccccc2)c2c1C(C)N(C1CN(C(=O)Nc3ccccc3)C1)C2=O (stereo not drawn),,inactive,
O=C(c1ccc(F)cc1)N1CCC(N2CC3CC(C2)[C@H]2CCCC(=O)N2C3)CC1 (stereo partly drawn),5.13% (inactive),,
C#CCNC(=O)C1CN(c2ccc(OC)cc2)C(=O)N1 (stereo not drawn),-25.2% [at 172 µM] (inactive),,
CSc1cccc(NC(=O)N[C@H]2C[C@@H](C(=O)N[C@@H](CCCNC(=O)CC(C)(C)C)C(N)=O)N(C(=O)CC(C)(C)C)C2)c1,-17.2% (inactive),,

Compound,"activity change, negative = cytotoxicity",outcome,Potency
C[C@@H](NC(=O)C1=C[C@@H](NC(=O)CC2(CC(=O)O)CCCC2)[C@@H](O)[C@H](O)C1)C(N)=O,,inactive [at 172 µM],
COc1ccccc1-c1cnc(NC(=O)c2ccc(Cl)cc2)c2c1CCO2,,,63.1 µM (active)
COCCN1C(=O)c2ccccc2C(C(=O)NC2CC2)C12CCCCC2 (stereo not drawn),-7.97% (inactive),,
Cc1ccc(-c2noc([C@@H]3Cc4nc[nH]c4CN3Cc3cccc(C#N)c3)n2)cc1,,,89.1 µM (active)
COc1cccc(CC(=O)N2CCC(CC3CC3)(NC(=O)c3ccccc3)CC2)c1,-16.1% (inactive),,
CC1Oc2ccc(NC(=O)c3ccc([N+](=O)[O-])cc3)cc2CN(Cc2ccccc2)C1=O (stereo not drawn),,,31.6 µM (active)
COc1ccc(NC(=O)N2CCCC(Cc3noc(-c4ccccc4)n3)C2)cc1 (stereo not drawn),,,35.5 µM (active)
O=C(CCn1ccn2nc3c(c2c1=O)CCCC3)Nc1ccc(Cl)c(C(F)(F)F)c1,,,44.7 µM (active)
F[C@@H]1CN(C2CCC2)C[C@@H]1OCc1nc2ncccc2[nH]1,-5.83% [at 230 µM] (inactive),,
O=C(NC1CCN(c2cc(C(F)(F)F)ncn2)CC1)c1ccc(F)cc1,3.44% (inactive),,
CN(Cc1nccn1C)C(=O)c1cc(CN2CCC(Cc3ccccc3)CC2)on1,-28.8% (inactive),,
O=C(NCC1CCNCC1)c1ccc(C2CCNC2)cc1 (stereo not drawn),-14.4% (inactive),,
CCn1nc(C)cc1C(=O)N1C[C@H]2OC(=O)N(CCCN3CCOCC3)[C@H]2C1,-26.4% (inactive),,
CO[C@H]1C(=O)N(C2CCN(S(=O)(=O)c3c(C)nn(C)c3C)CC2)[C@H]1c1ccncc1,-4.47% (inactive),,
O=C(Nc1cccc(Cl)c1)[C@@H]1C[C@H](c2ccc(F)cc2)N([S+](=O)([O-])C2CC2)C1,,,79.4 µM (active)
COC[C@H]1NC(=O)CC[C@H]1C(=O)NCc1cccc(C(F)(F)F)c1,2.55% (inactive),,
Cc1cnc(C(=O)N[C@@H]2CCC[C@@H]2C(=O)Nc2ccc3c(c2)OCCO3)cn1,-7.64% (inactive),,
O=C(O)CCC(=O)N1CCOC2(CCN(C(=O)c3ccccc3)CC2)C1,-11% (inactive),,
O=C(Nc1ccc(-c2nnc3n2CCCC3)cc1)c1ccccn1,0.901% (inactive),,
O=C(NCCc1ccccc1)N1CCCCCC1CN1CCOCC1 (stereo not drawn),1.18% (inactive),,
COCCc1noc(CC2CCOC3(CCN(C(=O)C4CCCC4)CC3)C2)n1 (stereo not drawn),-15.6% (inactive),,
CCOc1ccccc1CN1CCC2(CCN(C(=O)c3cccc(Cl)c3)CC2)Oc2ccccc21,-12.9% (inactive),,

# Source: PubChem BioAssay AID1345083 (National Center for Advancing Translational Sciences (NCATS), 2018)
